Results filed as inconclusive are left out. Entries that show only a call come without a potency. Active and inactive are the calls of the source. The call rests on the fitted dose curve; in most records, active means well fitted inhibition curve with a large enough effect; inconclusive means small, poorly fitted or top-dose-only effect; inactive means flat fitted curve, though single readings scatter.
Experiments:
Assay in all cases: qHTS profiling for inhibitors of Plasmodium falciparum proliferation (AID 504749); further: nearly all actives have a fitted effect of over 60% in size
Details in all cases: P. falciparum in erythrocytes, SYBR Green DNA, 72 h; series mostly up to 28.7 µM
CP217 = test system: CP217
In short: (§1)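 Three-day growth assay of blood-stage parasites in erythrocytes (0.3% parasitemia, 2.5% hematocrit) at 37 C, 5% CO2, quantified by SYBR Green DNA staining after overnight detergent lysis.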

CP237 = test system: CP237
In short: as §1

CP238 = test system: CP238
In short: as §1

CP247 = test system: CP247
In short: as §1

CP250 = test system: CP250
In short: as §1

CP252 = test system: CP252
In short: as §1

CP256 = test system: CP256
In short: as §1

CP260 = test system: CP260
In short: as §1

CP262 = test system: CP262
In short: as §1

CP265 = test system: CP265
In short: as §1

CP266 = test system: CP266
In short: as §1

CP268 = test system: CP268
In short: as §1

CP269 = test system: CP269
In short: as §1

CP286 = test system: CP286
In short: as §1

CP291 = test system: CP291
In short: as §1

CP297 = test system: CP297
In short: as §1

CP305 = test system: CP305
In short: as §1

CP315 = test system: CP315
In short: as §1

CP325 = test system: CP325
In short: as §1

CP329 = test system: CP329
In short: as §1
Potency means the concentration at half of the fitted maximal effect.

Row | Compound | Potency (CP217) | Potency (CP237) | Potency (CP238) | Potency (CP247) | Potency (CP250) | Potency (CP252) | Potency (CP256) | Potency (CP260) | Potency (CP262) | Potency (CP265) | Potency (CP266) | Potency (CP268) | Potency (CP269) | Potency (CP286) | Potency (CP291) | Potency (CP297) | Potency (CP305) | Potency (CP315) | Potency (CP325) | Potency (CP329)
1 | O=C(O)COc1nn(Cc2ccccc2)c2ccccc12 | inactive | inactive | inactive | inactive | inactive | inactive | inactive | inactive | inactive | inactive | inactive | inactive | inactive | inactive | inactive | inactive | inactive | inactive | inactive | inactive
2 | Cc1ccc(C(C)C)cc2c(C)ccc1-2 | inactive | inactive | inactive | inactive | inactive | inactive | inactive | inactive | inactive | inactive | inactive | inactive | inactive | inactive | inactive | inactive | inactive | inactive | inactive | inactive
3 | O=c1[nH]c(=O)c2[nH]c(=O)[nH]c2[nH]1 | inactive | inactive | inactive | inactive | inactive | inactive | inactive | inactive | inactive | inactive | inactive | inactive | inactive | inactive | inactive | inactive | inactive | inactive | inactive | inactive
4 | Cc1cccc(Nc2cc(Cl)nc(SCC(=O)O)n2)c1C | inactive | inactive | inactive | inactive | inactive | inactive | inactive | inactive | inactive | inactive | inactive | inactive | inactive | inactive | inactive | inactive | inactive | inactive | inactive | inactive
5 | COc1ccc(S(=O)(=O)Nc2nnc(CC(C)C)s2)cc1 | inactive | inactive | inactive | inactive | inactive | inactive | inactive | inactive | inactive | inactive | inactive | inactive | inactive | inactive | inactive | inactive | inactive | inactive | inactive | inactive
6 | CCn1cc(C(=O)O)c(=O)c2cnc(N3CCNCC3)nc21 | inactive | inactive | inactive | inactive | inactive | inactive | inactive | inactive | inactive | inactive | inactive | inactive | inactive | inactive | inactive | inactive | inactive | inactive | inactive | inactive
7 | CC(=O)Oc1ccc(C2(c3ccc(OC(C)=O)cc3)C(=O)Nc3ccccc32)cc1 | inactive | inactive | inactive | inactive | inactive | inactive | inactive | inactive | inactive | inactive | inactive | inactive | inactive | inactive | inactive | inactive | inactive | inactive | inactive | inactive
8 | Cc1cc2c(cc1S(N)(=O)=O)S(=O)(=O)CCC2 | inactive | inactive | inactive | inactive | inactive | inactive | inactive | inactive | inactive | inactive | inactive | inactive | inactive | inactive | inactive | inactive | inactive | inactive | inactive | inactive
9 | Cc1cc(C(C#N)c2ccc(Cl)cc2)c(Cl)cc1NC(=O)c1cc(I)cc(I)c1O (stereo not given) | inactive | inactive | inactive | inactive | inactive | inactive | inactive | inactive | inactive | inactive | inactive | inactive | inactive | inactive | inactive | inactive | inactive |  | inactive | inactive
10 | CC[C@@]1(c2ccccc2)NC(=O)N(C)C1=O | inactive | inactive | inactive | inactive | inactive | inactive | inactive | inactive |  | inactive | inactive | inactive | inactive | inactive | inactive | inactive | inactive | inactive | inactive | inactive
11 | C[C@H]1O[C@@H](n2cc(F)c(=O)[nH]c2=O)[C@H](O)[C@@H]1O | inactive | inactive | inactive | inactive | inactive | inactive | inactive | inactive | inactive | inactive |  | inactive | inactive | inactive | inactive | inactive | inactive | inactive | inactive | inactive
12 | CCCOC(=O)c1ccccc1 | inactive | inactive | inactive | inactive | inactive | inactive | inactive | inactive |  | inactive | inactive | inactive | inactive | inactive | inactive | inactive | inactive | inactive | inactive | inactive
13 | CCC(=O)Nc1ccc(O)cc1 | inactive | inactive | inactive | inactive | inactive | inactive | inactive | inactive | inactive | inactive | inactive | inactive | inactive | inactive | inactive | inactive | inactive | inactive | inactive | inactive
14 | Cn1c(=O)c2c(ncn2CC2OCCO2)n(C)c1=O | inactive | inactive | inactive | inactive | inactive | inactive | inactive | inactive | inactive | inactive | inactive | inactive | inactive | inactive | inactive |  | inactive | inactive | inactive | inactive
15 | CC(=O)NC(Cc1ccccc1)C(=O)O (stereo not given) | inactive | inactive | inactive |  | inactive | inactive | inactive | inactive | inactive | inactive | inactive | inactive | inactive | inactive | inactive | inactive | inactive | inactive | inactive | inactive
16 | CC(O)CN(CCN(CC(C)O)CC(C)O)CC(C)O (stereo not given) | inactive | inactive | inactive | inactive | inactive | inactive | inactive | inactive | inactive | inactive |  | inactive | inactive | inactive | inactive | inactive | inactive | inactive | inactive | inactive
17 | Nc1nc2c(ncn2CCC(CO)CO)c(=O)[nH]1 | inactive | inactive | inactive | inactive | inactive | inactive | inactive | inactive | inactive | inactive |  | inactive | inactive | inactive | inactive | inactive | inactive | inactive | inactive | inactive
18 | C#CCN(C)Cc1ccccc1 | inactive | inactive | inactive | inactive | inactive | inactive | inactive | inactive | inactive | inactive |  | inactive | inactive | inactive | inactive |  | inactive | inactive | inactive | inactive
19 | O=C1NC(=O)[C@@]2(CCOc3ccc(F)cc32)N1 | inactive | inactive | inactive | inactive | inactive | inactive | inactive | inactive | inactive | inactive |  | inactive | inactive | inactive | inactive | inactive | inactive | inactive | inactive | inactive
20 | NC1CCN(c2cccc(Cl)n2)CC1 | inactive | 12.6 µM (active) | inactive | inactive | inactive | inactive | inactive | inactive | inactive | inactive | inactive | inactive | inactive | inactive | inactive |  | inactive | inactive | inactive | inactive
21 | O=S(=O)(O)c1cc(I)c(O)c2ncccc12 | inactive | inactive | inactive | inactive | inactive | inactive | inactive |  | inactive | inactive | inactive | inactive | inactive | inactive | inactive | inactive | inactive | inactive | inactive | inactive
22 | CCCCN1CCCC[C@H]1C(=O)Nc1c(C)cccc1C | inactive | 8.91 µM (active) | inactive | inactive | inactive | inactive | inactive | inactive | inactive |  | inactive | inactive | inactive | inactive |  | inactive | inactive | inactive | inactive | inactive
23 | CCCCN(CCCC)CCCOC(=O)c1ccc(N)cc1 | inactive | inactive | inactive | inactive | inactive | inactive | inactive | inactive | inactive |  | inactive | inactive | inactive | inactive | inactive | inactive | inactive | inactive | inactive | inactive
24 | CC1(C)OC(=O)NC1=O | inactive | inactive | inactive | inactive | inactive | inactive | inactive |  | inactive | inactive | inactive | inactive | inactive | inactive | inactive | inactive | inactive | inactive | inactive | inactive
25 | O=S(=O)(O)NC1CCCCC1 | inactive | inactive | inactive | inactive |  | inactive | inactive | inactive | inactive | inactive | inactive | inactive | inactive | inactive | inactive | inactive | inactive | inactive | inactive | inactive
26 | NCC(=O)CCC(=O)O | inactive | inactive | inactive | inactive | inactive | inactive | inactive | inactive | inactive | inactive | inactive | inactive | inactive | inactive | inactive |  | inactive | inactive | inactive | inactive
27 | O=C1c2c(O)cccc2Cc2cccc(O)c21 | inactive | inactive | inactive | inactive | inactive | inactive | inactive | inactive | inactive | inactive | inactive | inactive | inactive | inactive |  | inactive | inactive | inactive | inactive | inactive

From PubChem BioAssay (NCATS)
